This is a sample that favours compounds with a hit; in the whole collection about 6.6% have one here.
GRIN3A LBD mod: NR3A (human) ligand-binding domain modulation | AID 1259313 | 340,000 compounds, 2.5% hits | Tm shift relative to glycine control, % at 25 µM | NR3A LBD differential scanning fluorimetry, Tm shift; 0% = protein alone, 100% = glycine-bound protein;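 active = melting temperature shift of at least 10% of the positive control shift, at one fixed dose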
Gli-Sufu block: blocks Gli-Sufu signaling in a luciferase reporter; AID 588413; inhibition, % at 5 µM; Sufu-KO-LIGHT fibroblasts, Gli luciferase reporter luminescence; 340,000 compounds, 0.74% hits;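 active = inhibition above about 55%, limit read from the data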;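 note: 0% = DMSO-treated cells and 100% = wells with medium but no cells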
CSC inhib: cancer stem cell inhibition | 300,000 compounds, 1.1% hits | cancer stem cell-like cells viability, luminescence | inhibition, % at 7.5 µM; in the data active = inhibition above about 75%; tested in HMLE shEcad cells
Beta apoptosis: beta cell apoptosis inhibition | INS-1E cytokine-induced death, ATP luminescence, 48 h; percent of positive-control rescue, neutral wells zero | protection from apoptosis, % (concentration not given with the values) | 300,000 compounds, 0.8% hits;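 active = Every replicate reaches about 75%, or at least half do and their mean reaches it too, limit read from the data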;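 note: 0% = cytokine-treated negative control wells and 100% = positive control rescue; higher means more ATP so stronger rescue from cytokine killing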
MPTP block: inhibitors of mitochondrial permeability transition pore | isolated mouse mitochondria, Ca2+ swelling absorbance, 30 min | inhibition, % at 10 µM | 360,000 compounds, 1.4% hits | AID 602449;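 active = inhibition of 50% or more, scaled per plate between neutral and stimulator controls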;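 note: 0% = DMSO wells given calcium and 100% = 1 mM EGTA wells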
Mdm2-MdmX inh: disrupts the human Mdm2-MdmX interaction | AID 485346 | SaOS-2 split-luciferase Mdm2/MdmX complementation, luminescence | inhibition, % at 8 µM | 330,000 compounds, 3% hits | O15151+Q00987;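 active = inhibition of at least 50% at 8 µM in the primary screen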
An asterisk follows results filed as active; x = no result given.

SMILES	GRIN3A LBD mod	Gli-Sufu block	CSC inhib	Beta apoptosis	MPTP block	Mdm2-MdmX inh
Cc1nn(-c2ccccc2)nc1C(=O)OCC(=O)N1CCC(C)CC1	0	-7	-4	-5	0	4
COc1cccc(N/C(SCc2ccccc2Cl)=C(/C#N)C(=O)NCc2cccs2)c1	13*	-2	-29	5	0	40
CCOc1cccc(SCc2noc(C(=O)NCC3CCCO3)c2C(=O)O)c1 (stereo unspecified)	17*	2	-8	-5	-1	8
O=C(NNC(=O)c1ccccc1F)c1ccc(S(=O)(=O)N2CCCCC2)cc1	-2	1	7	0	0	25
Cc1ccc(N=C2NC(=O)/C(=C/c3cn(C)c4ccccc34)S2)cc1C	32*	5	47	-1	6	x
CCC(CC)NC(=O)c1ccc2nc[nH]c2c1	18*	4	-12	-4	0	-1
CC(=O)Nc1ccc2c(c1)CCc1ccccc1-2	10*	-1	-8	-4	2	-3
COc1ccc(/C=N/NC(=O)c2nc(-c3ccccc3)cc(-c3ccccc3)n2)cc1	1	24	-1	8	-10	18
CS(=O)(=O)c1ccccc1C(=O)N(CCC1=CCCCC1)c1c(N)n(Cc2ccccc2)c(=O)[nH]c1=O	-2	-1	-7	-5	0	12
CC[C@@H](C(=O)n1nc(C)cc1C)[C@H](NS(=O)(=O)c1ccc(C)cc1)c1ccccc1	13*	13	10	3	5	24
Cn1c(=O)c2c(ncn2CC(O)CNc2ccc(Br)cc2)n(C)c1=O (stereo unspecified)	23*	16	9	1	11	5
C[C@@H]1CN([C@H](C)CO)C(=O)CCCn2nncc2CO[C@H]1CN(C)Cc1ccc(Oc2ccccc2)cc1	x	x	x	x	-1	x
O=C(COc1ccc(Cl)cc1)Nc1cc(NC(=O)COc2ccc(Cl)cc2)cc(C(=O)O)c1	12*	9	0	-4	1	15
CCOC(=O)N1CCN(Cc2nc(-c3cccs3)no2)CC1	0	-20	-1	-1	1	0
CCN(CC)Cc1c(O)ccc2cc(-c3nc4ccccc4n3C)c(=O)oc12	-1	-23	-8	-3	0	-15
CC(C)c1ccc(N(CC(=O)NN=C2CCN(C)CC2)S(=O)(=O)c2ccccc2)cc1	0	0	10	0	-2	-6
CC(=O)Nc1cccc(OCc2cccc([N+](=O)[O-])c2)c1	17*	-40	x	x	-1	x
CN(CC(=O)Nc1ccccc1Cl)C(=O)Cn1cnc2ccc(Cl)cc2c1=O	0	-4	x	5	0	11
O=C(Cc1ccc(Br)cc1)NC1CCCc2ccccc21 (stereo unspecified)	-3	3	-6	0	-1	-3
O=C(CSc1nc(O)cc(=O)[nH]1)N1c2ccccc2CCc2ccccc21	2	8	-14	2	-1	-7
CCOc1cc(C=C2C(=O)c3ccccc3C2=O)ccc1OCC(=O)Nc1ccc(C)cc1	14*	2	1	2	0	5
N#Cc1nc(-c2ccc(F)cc2)oc1N1CCN(C(=O)c2ccco2)CC1	-2	9	7	-2	0	1
CC(C)C[C@@H](CN1CCCC1CN1C(=S)NC[C@@H]1Cc1ccc(O)cc1)N1C[C@H](Cc2ccccc2)N(CC2CCCCC2)C1=S (stereo partly specified)	9	28	x	x	1	x
COc1cccc(Nc2nc(-c3cccc(N4C(=O)c5ccccc5C4=O)c3)cs2)c1	33*	14	30	-5	2	-22
O=C(Nc1ccc(NC(=O)c2ccccc2O)cc1)Nc1ccc(F)cc1F	31*	-10	2	-8	5	16
SMILES	GRIN3A LBD mod	Gli-Sufu block	CSC inhib	Beta apoptosis	MPTP block	Mdm2-MdmX inh
COc1ccc2c(=O)c(Oc3ccc(C(=O)O)cc3)c(C(F)(F)F)oc2c1	-3	-50	4	5	-5	-69
Cc1cccc(C=Nc2ccccc2C(N)=O)c1	-15	43	-1	8	-1	42
O=C(/C=C/c1c(F)cccc1Cl)NCc1ccco1	-10	-17	-3	-4	-1	-1
Oc1[nH]c(=S)sc1C=C1N=c2ccccc2=N1	18*	10	-10	x	9	7
CCOc1cc(/C=C2/C(=O)ON=C2C)ccc1OCc1ccccc1	26*	-18	16	70	x	17
O=C(N/N=C/c1c(Cl)[nH]c2ccccc12)c1ccc2c(c1)OCCO2	18*	-33	11	0	1	-4
O=C(NNc1ccccc1)C(=O)NNS(=O)(=O)c1ccc(CCCl)cc1	-2	-7	105*	0	0	-27
O=C(NCc1csc(-c2cccs2)n1)c1cccc(Cl)c1	7	4	-7	-5	6	-11
O=C(Nc1cccc(C(F)(F)F)c1)Oc1ccc(Cl)c2cccnc12	x	9	43	115*	2	x
Cc1nc2ccccc2c2oc(C(=O)Nc3ccc(C(C)C)cc3)cc12	2	20	x	79*	12	35
Cc1ccc(-n2nnnc2CNC(=O)C(=O)c2c[nH]c3ccccc23)cc1C	x	x	x	x	1	x
CCOC(=O)[C@H]1[C@H]2COc3cc(OC)ccc3[C@@H]2N2C(=O)[C@@H](CO)NC(=O)[C@@]12C	x	x	0	-7	x	-32
CN(CC(=O)OCC(N)=O)S(=O)(=O)c1ccc(Cl)cc1	0	-22	9	x	-1	1
COc1ccc(S(=O)(=O)N2CCN(C(=O)CCCN3C(=O)NC4(CCCC4)C3=O)CC2)cc1	3	-10	x	x	0	17
O=C(COC(=O)CCC(=O)c1cccs1)Nc1ccc(S(=O)(=O)N2CCOCC2)cc1	15*	1	-23	-10	-3	17
CC1CCN(S(=O)(=O)c2ccc3c(c2)N(CC(=O)NCCCN2C(C)CCCC2C)C(=O)CO3)CC1 (stereo unspecified)	0	11	13	0	-2	14
Cc1ccc(C(=O)Nc2ccncc2)cc1S(=O)(=O)N1CCCCC1	x	x	x	x	1	x
O=C(CCCCn1c(=O)c2ccccc2n(Cc2ccccc2)c1=O)NC1CCN(Cc2ccccc2)CC1	-2	1	-8	8	0	45
NC1=NC(=O)/C(=C/c2ccccc2OS(=O)(=O)c2ccc3ccccc3c2)S1	18*	-1	-7	-1	0	x
CC(C)Cn1c(SCC(=O)N2CCc3ccccc3C2)nc2cc(Cl)ccc2c1=O	14*	8	32	115*	16	25
COc1cc2c(cc1NC(=O)CN(C)Cc1cccc(OC)c1OC)oc1ccccc12	-21	46	99*	-8	2	17
Cc1cc(NC(=O)COC(=O)Cn2[nH]c(=O)c3ccccc3c2=O)c([N+](=O)[O-])cc1C	-3	-29	-13	3	0	-5
O=C(C1=C[C@H](c2ccc(C(F)(F)F)cc2)C[C@H](OCc2ccc(CO)cc2)O1)N1CCN(Cc2ccc3c(c2)OCO3)CC1	-6	14	80*	14	-1	45
CN1C(=O)c2cccc(NCCCN3C(=O)c4ccccc4C3=O)c2C1=O	-2	-8	-4	-3	-2	-38
